Our source for the growth values is PubChem BioAssay (NCI).

What all share (assay): NCI-60 one-dose screen, 48 h (100 = growth as untreated, 0 = no growth, -100 = all killed)
The subject of assay [1] is SK-MEL-2 melanoma. As to conditions: 10 µM unless noted.
Assay [2] relates to EKVX NSCLC. As to conditions: 10 µM unless noted.
Assay [3] has as its system SN12C renal. As to conditions: 10 µM unless noted.
In assay [4] the test system is UO-31 renal. The note with it: 10 µM unless noted.
The subject of assay [5] is TK-10 renal. As to conditions: 10 µM unless noted.
Assay [6] concerns ACHN renal. The note with it: 10 µM unless noted.
Assay [7] concerns CAKI-1 renal. As to conditions: 10 µM unless noted.
Assay [8] concerns A498 renal. The note with it: 10 µM.
Assay [9] deals with HL-60(TB) leukemia. As to conditions: 10 µM unless noted.
The test system of assay [10] is CCRF-CEM leukemia. The note with it: 10 µM unless noted.

About 83,000 compounds went through this panel and 20% of them were active in at least one assay; those are over-represented in the sample as a whole.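 Each cell line was grown in a 96-well plate and treated with one concentration of compound for 48 hours. Values below 10 were considered active.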 A number with no mark means an inactive call. Calls of active or inactive are those of the source.

`O=C1C(Cl)=C(N2CCOCC2)C(=O)c2ccccc21`: the growth in assay [1] was 119%; in assay [2], 96.9%; in [3], 105%; in assay [4], 51.8%; in assay [5], 127%; in assay [6], 78.4%. For the same compound, the growth is 6.93% (active) in [7], 93.8% in [8], -36.6% (active) in assay [9] and -27.6% (active) in [10].
Take `O=C(CN1CCN(C(=O)c2ccco2)CC1)Nc1ccc(Cl)cc1C(=O)c1ccccc1Cl`: the growth in assay [1] was 46.6%; in assay [2] it was 94.3%; in assay [3] it was 105%; in assay [4], 35.3%; in assay [5] it was 132%; in assay [6], 81.3%. Also, the growth in [7] is 91.7%; in [8], 83.8%; in assay [9] it was 49.4%; in assay [10] it was 163%.
As for `Fc1cccc(NCOOC2(OOCNc3cccc(F)c3)CCCCC2)c1`, the growth in [1] is 91.7%; in assay [2], 93.8%; in assay [3], 103%; in assay [4], -58.2% (active); in assay [5], 90.8%; in assay [6] it was 95%. Moreover, the growth in assay [7] was 52.3%; in assay [8] it was 92.4%; in assay [9], 88.3%; in assay [10], 84.1%.
In the case of `CN1C(=O)N[C@H]2[C@@H]3NC(=O)c4ccc(Br)n4[C@@H]3C[C@]21O`, the growth in [1] was -55.5% (active); in assay [2] it was -17.4% (active); in assay [3], -14.1% (active); in [4] it was 9.15% (active); in assay [5], -16.7% (active); in assay [6], -24.6% (active). The growth in [7] was 6.74% (active); in assay [8] it was -47.8% (active); in [9], -20% (active); in assay [10], -15% (active).
For `C=CCc1cc2c(cc1OCC)OCO2`, the growth in assay [1] was 104%; in assay [2], 91.1%; in [3], 98.8%; in assay [4] it was 95.4%; in assay [5], 92%; in [6], 111%. For the same compound, the growth in assay [7] is 102%; in assay [8], 91.3%; in assay [9] it was 98.1%; in [10], 106%.
For the compound `C=CC[PH+](c1ccccc1)c1ccccc1.C=CC[PH+](c1ccccc1)c1ccccc1.[Cl][Pt][Cl]`, the growth in [1] was 71.1%; in assay [2] it was 50.8%; in [3], 30.6%; in assay [4], 31.5%; in [5], 73.7%; in [6], 35.9%. Moreover, the growth in assay [7] is 77.9%; in [8], 99%; in [9], -19.4% (active); in [10] it was 3.7% (active).
In the case of `COC(=O)[C@@H](C)C[C@H](Cc1ccccc1)NC(=O)c1csc([C@@H](C[C@H](C(C)C)N(C)C(=O)[C@@H](NC(=O)C23CC(NC(C)=O)(C2)C3)C2CC2)OC(C)=O)n1`, the growth was 49% in [1]; 78.8% in assay [2]; 51.7% in assay [3]; 95.4% in assay [4]; 77.1% in assay [5]; 96.2% in assay [6]. Besides, the growth was 95.3% in assay [7], 48.3% in [8], -17.2% (active) in [9] and 9.99% (active) in [10].
In the case of `O=C(Nc1ccc(Br)cc1)c1cc(Br)cc(Br)c1O`, the growth in assay [1] is -21.8% (active); in assay [2], 10.7%; in assay [3], -2.01% (active); in [4], 4.99% (active); in assay [5], 14.6%; in assay [6] it was -19.5% (active). Moreover, the growth is -6.11% (active) in assay [7], 32.2% in [8], 84.3% in [9] and 13.5% in assay [10].
For the compound `C[C@]12CCc3nc(Nc4ccccc4F)sc3C1=CC[C@@H]1[C@@H]2CC[C@]2(C)C(=O)CC[C@@H]12`, the growth in assay [1] was 92.8%; in assay [2] it was 94.4%; in assay [3], 69.5%; in [4] it was 64.8%; in assay [5] it was 35.7%; in assay [6], 9.9% (active). Moreover, the growth in assay [7] is 65.4%; in [8], 90.6%; in assay [9] it was 34.2%; in [10], 26.6%.
In the case of `C[CH2][Sn]([Cl])([Cl])[CH2]C.Oc1ccccc1C=NCCN=Cc1ccccc1O`, the growth in [1] is 116%; in [2] it was 96.9%; in assay [3], 101%; in assay [4] it was 72.8%; in assay [5], 117%; in assay [6], 97.5%. Besides, the growth is 86.5% in assay [7], 103% in [8], 113% in assay [9] and 92.5% in assay [10].
In the case of `O=C([O][Hg][CH2]C1OCCOC1[CH2][Hg][O]C(=O)c1ccccc1)c1ccccc1` (stereo not given), the growth in assay [1] was 95.4%; in assay [2], 123%; in [3] it was 76.2%; in assay [4] it was -94.8% (active); in assay [5], -99.5% (active); in assay [6], -99.5% (active). The growth in [7] is -94.7% (active); in assay [8], 132%; in [9], -24.7% (active); in assay [10], -15.8% (active).
As for `O=C(O)C(Cl)(Cl)C(F)(F)F`, the growth in assay [1] was 105%; in assay [2] it was 105%; in [3], 104%; in assay [4], 93.5%; in assay [5] it was 98.3%; in assay [6], 107%. The growth in assay [7] was 95%; in assay [8], 95.1%; in [9], 110%; in [10] it was 100%.
In the case of `CC(C)(NC(=O)O[C@@H]1CN2CCC1CC2)c1csc(-c2ccc(F)cc2)n1`, the growth was 108% in [1]; 89.5% in assay [2]; 95.4% in assay [3]; 81.1% in assay [4]; 91.9% in [5]; 98.4% in assay [6]. The growth in assay [7] is 81.5%; in [8] it was 90.6%; in assay [9] it was 90%; in assay [10] it was 98.3%.
